RXFP1 antagonist: antagonists of human relaxin receptor RXFP1; Q9HBX9; HEK293-RXFP1, relaxin-stimulated cAMP HTRF, 30 min; stronger effect = lower value; activity change, negative = inhibition, % at 57.5 µM; hit rate 0.59% among 350,000; AID 1259400;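 active means activity change of -60% or lower, but not beyond a set lower limit; inconclusive means change between -60% and -40%, or beyond the set limit; inactive means change above -40%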; further: on the % scale 0 is the no-effect control and ±100 the full control effect
Target sequence (Q9HBX9 whole entry, looked up): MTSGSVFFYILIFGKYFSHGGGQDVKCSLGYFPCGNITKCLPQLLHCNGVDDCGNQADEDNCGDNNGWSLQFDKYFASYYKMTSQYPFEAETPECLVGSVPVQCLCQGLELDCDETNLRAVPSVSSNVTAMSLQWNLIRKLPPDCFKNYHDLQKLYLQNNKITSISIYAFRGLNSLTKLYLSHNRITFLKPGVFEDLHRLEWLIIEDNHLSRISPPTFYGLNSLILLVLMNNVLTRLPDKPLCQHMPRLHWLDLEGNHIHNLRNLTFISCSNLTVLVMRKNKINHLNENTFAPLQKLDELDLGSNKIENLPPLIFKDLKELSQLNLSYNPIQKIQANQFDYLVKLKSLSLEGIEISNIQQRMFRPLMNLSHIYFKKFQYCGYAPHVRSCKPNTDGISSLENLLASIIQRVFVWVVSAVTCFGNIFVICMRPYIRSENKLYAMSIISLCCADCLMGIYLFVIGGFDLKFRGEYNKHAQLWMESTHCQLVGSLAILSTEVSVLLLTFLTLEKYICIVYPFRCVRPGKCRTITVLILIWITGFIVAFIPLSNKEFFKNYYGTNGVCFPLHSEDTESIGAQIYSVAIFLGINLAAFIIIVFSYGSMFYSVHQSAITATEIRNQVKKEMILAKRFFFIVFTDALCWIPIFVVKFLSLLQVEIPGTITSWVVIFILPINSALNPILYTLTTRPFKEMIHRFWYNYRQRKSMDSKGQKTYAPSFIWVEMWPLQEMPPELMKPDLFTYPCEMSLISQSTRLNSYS
Akt phos inh: inhibitors of Akt phosphorylation. activity change, % for hits at 50 µM. hit rate 0.32% among 360,000. Neuro2A IGF-stimulated pAkt S473 HTRF, 20 min; stronger effect = lower value; in the data active means activity change below about -80%; inconclusive means mostly about -51% to -80%; further: on the % scale 0 is the no-effect control and ±100 the full control effect
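Neuro2A cells in DMEM with 0.5% FBS, overnight at 37 deg C, given compound at single 50 µM final, then IGF (6 nM final) for 20 min at 37 deg C. Lysed; phospho-Akt Ser473 by HTRF after 24 h, 665/615 ratio.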
gsp antag: antagonists of gsp mutant (McCune-Albright syndrome) | hit rate 0.4% among 340,000 | Potency, µM (series often up to 76.9 µM), for inactives: at the highest dose activity change, negative = inhibition, actives largely listed as inhibitors | gsp-mutant cells, cAMP HTRF, 30 min; calls by dose curve; cell line not stated here;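 further: intracellular cAMP measured with PDE inhibitor Ro 20-1724 present during compound exposure; potency means the concentration at half of the fitted maximal effect; on the % scale 0 is the no-effect control and ±100 the full control effect; nearly all actives have a fitted effect of over 65% in size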
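Measurement of cellular cAMP by homogeneous time-resolved fluorescence following a 30 min compound exposure at 37C. The PDE inhibitor […] was present throughout; the assay buffer was DPBS with 0.05% BSA and 0.005% Tween 20.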
gsp ag: activates gsp, the McCune-Albright syndrome mutation; gsp mutant cells, cAMP HTRF, 30 min; AID 624287; hit rate 0.13% among 340,000; Potency, µM (top dose mostly 76.9 µM), for inactives: at the highest dose activation (cAMP increase), hits mostly activators; active means well fitted activation curve with a large enough effect; inconclusive means small, poorly fitted or top-dose-only effect, or another doubt; inactive means no such curve, though single readings can be large or run the other way; cell line not stated here;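 further: phosphodiesterase inhibitor Ro 20-1724 added with compounds to block cAMP breakdown; potency means the concentration at half of the fitted maximal effect; nearly all actives have a fitted effect of over 60% in size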
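Cells in DMEM/10% FBS with G418 were pretreated with compounds in DMSO plus […] (300 uM stock) for 30 min at 37C. cAMP was measured by HTRF (cAMP-d2 plus anti-cAMP antibody-K) after 30 min at room temperature.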
RXFP1 agonist: agonists of human relaxin receptor RXFP1. AID 2676. HEK293T-RXFP1 cAMP TR-FRET, 30 min; response scale: percent of porcine relaxin response, buffer zero. Q9HBX9. Potency, µM (doses to about 57.5 µM), for the others: at the top dose activation, hits mostly activators. hit rate 0.3% among 370,000; active means well fitted activation curve with a large enough effect; inconclusive means small, poorly fitted or top-dose-only effect; further: potency means the concentration at half of the fitted maximal effect; on the % scale 0 is the no-effect control and ±100 the full control effect; nearly all actives have a fitted effect of over 60% in size
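HEK293T cells stably expressing RXFP1 were pretreated with the PDE4 inhibitor Ro 20174, exposed to compounds for 30 min at 37C, lysed, and cAMP was read by TR-FRET. Data normalized to buffer (basal) and 29 nM porcine relaxin (100%).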
* marks the source's active call; other numbers are inactive results; i = inactive; ? = inconclusive; . = no result shown; [ ] = another dose, or the depositor's remark. Hits are enriched below; roughly 1.2% of the tested compounds scored in any of these assays.

SMILES | RXFP1 antagonist | Akt phos inh | gsp antag | gsp ag | RXFP1 agonist
Fc1ccc(C(OCCN2CCN(CCCc3ccccc3)CC2)c2ccc(F)cc2)cc1 | -73* | . | . | . | .
O=c1c2ccccc2nc(/C=C/c2ccccc2)n1-c1ccc(O)cc1 | -12 | i | -22% | -5% | 1%
COCCNC(=O)c1c(N)n(Cc2ccco2)c2nc3ccccc3nc12 | -4 | i | 9% | -3% | 4%
CNC(=O)Oc1cc2c(cc1C(C)(C)C)CCC2 | -86* | i | -2% | ? | .
CC(Cc1ccc2c(c1)OCO2)NO (configuration not stated) | 14 | . | . | . | .
O=C(Nc1ccc(Br)cc1)c1cc(Br)cc(Br)c1O | -81* | . | . | . | .
O=C(N[C@H]1N=C(c2ccccc2F)c2cccc3c2N(CC3)C1=O)c1cc2ccccc2[nH]1 | -23 | . | . | . | .
CN1C2CCC(C)(C)C1CC(OC(=O)C(O)(c1cccs1)c1cccs1)C2 (configuration not stated) | 6 | . | . | . | .
COc1ccc(C2SCC(=O)Nc3c2c(=O)[nH]n3C2CCCCC2)cc1 (configuration not stated) | -6 | -105%* | 9% | 13% | 1%
Cc1ccccc1CN1C(=O)CN=C(c2ccccc2)c2cc(Cl)ccc21 | -95* | . | . | . | 1%
Cc1ccc([C@H]2C[C@H](n3cc(C4CC4)nn3)[C@@H](O)CN2Cc2cccs2)cc1 | -11 | i | . | -6% | .
c1ccc(-c2cc(-c3ccccc3)[n+](-c3ccccc3)c(-c3ccccc3)c2)cc1 | ? | i | 50µM* | -5%[15.4 µM] | 7%
CCN(CC)CCc1c[nH]c2ccccc12 | 10 | . | . | . | .
O=c1cc(C(F)(F)F)c2cc3c4c(c2o1)CCCN4CCC3 | 5 | i | 2% | 10µM* | 9%
C[n+]1c(-c2ccccc2)cc(-c2ccc(Cl)cc2)cc1-c1ccccc1 | -88* | i | -4% | 32% | 3%
C=CCc1cc(C=C2C(=O)N(C)C(=O)N(C)C2=O)cc(OCC)c1OCc1ccccc1 | -77* | i | -12% | -19% | 2%
CCOP(=O)(OCC)C(CC)N1CCOCC1 (configuration not stated) | 0 | -118%* | -2% | 4% | 1%
CCOC(=O)N(c1ccccc1)P1(=S)OCCO1 | -7 | -110%* | 1% | 21% | -1%
Cc1ccc(OCC(=O)N2CCN(CCc3ccncc3)CC2)cc1 | 6 | . | . | . | -3%
CN1CCC(N(Cc2ccccc2)c2ccccc2)CC1 | -7 | . | . | . | .
COc1ccc(OC)c(CNCCc2ccc(OC)c(OC)c2)c1 | 10 | i | 3% | -19% | -1%
COc1ccc(C(c2ccc(OC)cc2)C(Cl)(Cl)Cl)cc1 | -93* | i | -22% | . | 1%
O=C1NC(=S)NC(=O)C12C(c1ccc(F)cc1)NC(=S)NC2c1ccc(F)cc1 (configuration not stated) | 6 | -118%* | 8% | -27% | 0%
CC(C)c1ccc(N2C(=O)NC(=O)/C(=C/C=C/c3ccco3)C2=O)cc1 | -80* | i | -7% | 7% | 0%
O=C(O)CNC1c2ccccc2CSc2ccccc21 (configuration not stated) | -63* | i | -11% | 10% | .
SMILES | RXFP1 antagonist | Akt phos inh | gsp antag | gsp ag | RXFP1 agonist
CCN(CC)c1ccc(/C=C2\C(=O)NC(=O)N(Cc3ccco3)C2=O)cc1 | -66* | i | -21% | -37% | 7%
NC1=C([N+](=O)[O-])C(c2ccc3c(c2)OCO3)c2c(c3ccccc3oc2=O)O1 (configuration not stated) | 20 | i | 7% | -2% | 3%
CCC(=O)C(CCN(C)C)(c1ccccc1)c1ccccc1 | 9 | . | . | . | .
CN(C)c1ccc(-[n+]2c(-c3ccccc3)cc(-c3ccccc3)cc2-c2ccccc2)cc1 | -105* | i | -24% | ? | 8%
O=C(c1ccc2c(c1)OCO2)C1CCCN(Cc2ccc(F)c(F)c2)C1 (configuration not stated) | -22 | i | -11% | -8% | 1%
Nc1ccccc1C(=O)OCC(O)CO (configuration not stated) | -3 | . | . | . | .
Cc1cccc(C(=O)Nc2ccc(C(=O)OCc3cc(=O)n4nc(C5CC5)sc4n3)cc2)c1 | -3 | . | . | . | ?
COc1ccc(CNCCc2c(C)[nH]c3ccc(OC(F)(F)F)cc23)c(OC)c1 | -83* | i | -1% | ? | 0%
O=C(O)c1ccc2c(c1)C1C(Cl)C(Sc3ccccc3[N+](=O)[O-])CC1C(c1cccc([N+](=O)[O-])c1)N2 (configuration not stated) | -89* | i | -53% | -1%[15.4 µM] | -1%
O=C(c1ccc(Cl)cc1)C1CCCN(Cc2ccc3c(c2)OCCO3)C1 (configuration not stated) | -73* | i | 7% | -5%[15.4 µM] | 0%
CCON=C(CC)C1=C(O)CC(c2c(C)cc(C)cc2C)CC1=O (configuration not stated) | -34 | . | . | . | .
O=C(c1ccco1)c1cn(Cc2ccccc2)c2ccccc12 | -11 | -87%* | 2% | ? | 1%
Cc1cccc(C2=NCC(=O)N(CC(=O)NCc3ccco3)c3sc4c(c32)CCCC4)c1 | -69* | i | ? | -46% | -1%
COCCOCCO | -11 | . | . | . | .
CN(C)CCc1c[nH]c2ccccc12 | 6 | . | . | . | .
O=C(CBr)Nc1ccc(Cl)cc1C(=O)c1ccccc1F | -27 | . | . | . | .
CC(=O)OCC1=C(C(=O)O)N2C(=O)[C@@H](N)[C@H]2SC1 | 5 | . | . | . | .
CCc1ccc(N2C(=O)NC(=O)/C(=C\C=C\c3ccco3)C2=O)cc1 | -27 | i | -13% | 0% | 1%
Cc1ccc(-c2cc(-c3ccc(C)cc3)[n+](-c3ccccc3)c(-c3ccc(C)cc3)c2)cc1 | . | i | -23% | . | 0%
CCC(=NCCN1CCOCC1)c1c(O)n(-c2ccccc2C)c(=O)[nH]c1=O | 3 | -122%* | 5% | 16% | 0%
CC(C)(C)CC(C)(C)c1ccc(O)cc1 | 14 | . | . | . | .
CN(C)CCN=Cc1c(O)n(Cc2ccc3c(c2)OCO3)c(=S)[nH]c1=O | -7 | i | 3% | 1% | 9%
CCOc1ccc(-n2nc3c(=S)[nH]nc(C)c3c2C)cc1 | -4 | i | 11% | ? | 5.6µM*
CSc1ccc(CN2CCN(C(=O)COc3ccc(C)cc3)CC2)cc1 | -12 | i | 0% | 3.2µM* | 2%

High-throughput results (PubChem)
